Test results: PubChem BioAssay AID1259373 (The Scripps Research Institute Molecular Screening Center, 2018)
Some of the results follow. Unmarked numbers belong to inactive results. No rule for the calls is given here.

assay: AlphaScreen optical interference compounds, dose response, counter-screen, biochemical, HTS (AID 1259373); conditions: AlphaScreen optical interference counterscreen, cell-free

Structure (SMILES) | IC50 [µM]
COc1ccc2c(c1)CC(C(=O)Nc1ccc(-c3cn[nH]c3)cc1OCc1ccccc1)CO2 (centres undefined) | > 6.48
COc1ccc2c(c1)CC(C(=O)Nc1ccc(-c3cn[nH]c3)cc1OCC(N)=O)CO2 (centres undefined) | > 6.48
COc1cc(N2CCOCC2)ccc1Nc1cc(Nc2ccccc2-n2cccn2)c(C(F)(F)F)cn1 | > 6.48
CCc1ccc(NC(=O)CS(=O)CC(=O)NCCCc2ccccc2)cc1 (centres undefined) | > 6.48
Cc1ccc(NC(=O)COC(=O)CCC(=O)Nc2sc3c(c2C(N)=O)CCC3)cc1F | > 6.95
c1cc2c(cc1CNc1nc(Nc3ccc(N4CCOCC4)cc3)c3ncn(C4CCCCC4)c3n1)OCO2 | > 6.62
CC[C@@H]1NC(=O)[C@H]2CN(C(=O)NCc3ccccc3)CCN2C1=O | > 6.48
C/C(N)=C(/C#N)C(=O)COC(=O)c1c2c(nc3ccccc13)/C(=C/c1ccco1)CC2 | > 6.27
COc1ccc2c(c1)CC(c1nc(Nc3ccc4cnccc4c3)c3ccccc3n1)CO2 (centres undefined) | > 6.48
O=C(Nc1ccc(-c2ccncc2)c(C(F)(F)F)c1)C1COc2ccccc2O1 (centres undefined) | > 6.48
C[C@@H](OCc1ccccc1)[C@@H]1NC(=O)[C@H]2CN(C(=O)Nc3cccc(F)c3)CCN2C1=O | > 6.48
O=C(Cc1cccs1)N/N=C\C=C\c1ccco1 | > 6.48
NC(=O)COC(=O)/C=C/c1ccc(I)o1 | > 7.27
CCOc1ccccc1N1CCN(Cc2cc(OC)c(O)c([N+](=O)[O-])c2)CC1 | > 6.48
